From PubChem BioAssay
BAZ2B inh – inhibitors of human BAZ2B bromodomain; Q9UIF8; Potency, µM (top dose mostly 114 µM), without a hit: at the top dose activity change, negative = inhibition, usual class: inhibitors; 360,000 tested, 4.4% active; AlphaScreen BAZ2B-H3K14Ac peptide displacement; AID 504333; further: on the % scale 0 is the no-effect control and ±100 the full control effect; nearly all actives have a fitted effect of over 60% in size
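Multi-concentration screen (max 110 uM) measuring displacement of acetylated histone H3 peptide from BAZ2B by AlphaScreen, using 50 nM protein, 50 nM peptide and 10 ug/mL streptavidin donor plus Ni-chelate acceptor beads.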
Sfp inh – inhibitors of Bacillus subtilis Sfp phosphopantetheinyl transferase; Potency, µM, for the others: largest response in the series, negative = inhibition, hits mostly inhibitors; Q9F4F7; AID 1490; Biochemical Sfp PPTase activity, qHTS; 310,000 tested, 3.5% active;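 further: the enzyme is Sfp with the accession as filed and its product quenches rhodamine fluorescence; 0% = enzyme reaction without inhibitor and -100% = no enzyme wells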
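Reaction rates are the 30-min fluorescence difference (ex 525, em 598 nm) in wells containing 15 nM Sfp, 5 uM rhodamine-CoA and 12.5 uM BHQ-2-YbbR at pH 7.6 with 10 mM MgCl2.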
JMJD2A Tudor inh – inhibitors of human JMJD2A Tudor domain. 390,000 tested, 4.4% active. Potency, µM (top dose mostly 114 µM), for inactives: at the top dose activity change, negative = inhibition, usual class: inhibitors. O75164. AlphaScreen JMJD2A-Tudor / H3K4me3 peptide binding. AID 504339; further: on the % scale 0 is the no-effect control and ±100 the full control effect; nearly all actives have a fitted effect of over 50% in size
G9a block – blocks human histone lysine methyltransferase G9a; 350,000 tested, 8.8% active; Q96KQ7; AID 504332; Potency, µM (doses to about 102 µM), without a hit: at the highest dose activity, negative = inhibition, actives largely listed as inhibitors; G9a H3K9 monomethylation, AlphaScreen, 2 h; further: on the % scale 0 is the no-effect control and ±100 the full control effect; nearly all actives have a fitted effect of over 75% in size
Target sequence (Q96KQ7 913-1193 limits assumed): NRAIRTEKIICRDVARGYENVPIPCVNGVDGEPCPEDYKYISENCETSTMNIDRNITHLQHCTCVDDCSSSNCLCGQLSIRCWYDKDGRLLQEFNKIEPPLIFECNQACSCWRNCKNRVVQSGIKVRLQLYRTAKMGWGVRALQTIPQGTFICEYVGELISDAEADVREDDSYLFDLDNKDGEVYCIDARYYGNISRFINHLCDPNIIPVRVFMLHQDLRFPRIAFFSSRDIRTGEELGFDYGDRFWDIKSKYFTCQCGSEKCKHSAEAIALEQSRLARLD
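AlphaScreen read-out: biotin-H3K9 peptide (500 nM) methylation by 20 nM enzyme with 20 uM SAM, 2 h at room temperature after 15 min compound preincubation; anti-monomethyl H3K9 antibody plus donor/acceptor beads, 10 min dark.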
HP1b chromo inh – HP1-beta chromodomain-methylated histone interaction inhibition; P83916; AlphaScreen HP1-beta / biotin-H3K9me3 peptide binding; Potency, µM (doses to about 114 µM), inactives show at the highest dose activity change, negative = inhibition, most hits filed as inhibitors; 390,000 tested, 0.56% active; AID 540317; further: nearly all actives have a fitted effect of over 70% in size
Target sequence (P83916 whole entry, looked up): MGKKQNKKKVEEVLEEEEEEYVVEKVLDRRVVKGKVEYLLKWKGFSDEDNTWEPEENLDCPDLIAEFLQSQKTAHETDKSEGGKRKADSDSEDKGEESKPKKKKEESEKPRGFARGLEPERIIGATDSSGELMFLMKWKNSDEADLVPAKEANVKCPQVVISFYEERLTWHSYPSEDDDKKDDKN
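HP1-beta protein (50 nM final) preincubated 30 min at room temperature with biotinylated H3(1-18)K9me3 peptide (50 nM) in PBS pH 7.4, 0.01% Tween-20, then compound added for 30 min. AlphaScreen streptavidin donor/nickel chelate acceptor beads (10 ug/mL final), 30 min dark, luminescence read.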
* = called active by the depositor; ? = inconclusive; . = no result shown; [ ] = another dose, or the depositor's remark. In the library only some 12% were active in any assay of this set; here they are far more common. The call rests on the fitted dose curve; in most records, active means well fitted curve in the direction sought with a large enough effect; inconclusive means small, poorly fitted or top-dose-only effect, or another doubt; inactive means no such curve, though single readings can be large; an effect the other way counts as inactive or inconclusive. Potency means the concentration at half of the fitted maximal effect.

SMILES	BAZ2B inh	Sfp inh	JMJD2A Tudor inh	G9a block	HP1b chromo inh
COc1ccccc1C(=O)NCC(=O)N/N=C/c1cccc(Cl)c1	-12%	3%	-1%	4%	47%
Cc1nn(CCO)c2ncc(C(=O)c3cc(F)ccc3O)cc12	4%	4%	11%	50µM*	14%
COc1ccc(N2CCN(C(=O)c3ccccc3Br)CC2)c([N+](=O)[O-])c1	-30%	3%	?	56µM*	-22%
CCOC(=O)c1[nH]cnc1C(=O)Nc1ccc([N+](=O)[O-])cc1	?	11%	?	79µM*	14%
N#Cc1c(-c2ccccc2)cc(C2CC2)nc1SCC(=O)O	-32%	-18%	-26%	11µM*	20%
Cc1ccc2[nH]c3nc(NN)nnc3c2c1	3.5µM*	9%	50µM*	.	38%
CCCCNC(=O)C(c1ccc(OCC(=O)OC)c(C(=O)OC)c1)N(Cc1ccccn1)C(=O)CCCCCN1C(=O)NC(c2ccc(-c3ccccc3)cc2)C(C(=O)OCc2ccccc2)=C1C (centres undefined)	.	7%	.	.	.
CC(C)C[C@@H](CC(=O)N[C@H](CC(=O)N[C@@H]1CCCC[C@H]1C(=O)N[C@H](CC(=O)N[C@@H](CCC(=O)O)CC(=O)O)Cc1c[nH]c2ccccc12)C(C)C)NC(=O)[C@@H]1CNCC[C@H]1N	.	-3%	.	.	.
COCCCNC(=S)Nc1ccc(S(=O)(=O)Nc2cc(OC)nc(OC)n2)cc1	-4%	-8%	?	-13%	22%
CCOc1cc(N2CCOCC2)c(OCC)cc1NC(=O)CN1CCc2ccccc2C1	20µM*	45µM*	1.4µM*	15%[2.33 µM]	?
CN1CCC(=NNC(=O)C(=O)NCc2ccccc2)CC1	-1%	1%	-9%	40µM*	17%
COc1cc(-c2noc(-c3cccc(Cl)c3)n2)cc(OC)c1OC	33%	-9%	2%	27%[59 µM]	31%
CCOC(=O)NC[C@H](Cc1ccc(OCCc2nc(-c3ccccc3)oc2C)cc1)N/C(C)=C\C(=O)c1ccc(C(F)(F)F)cc1	.	11%	.	.	.
Cc1cc(/C=C2\C(=N)N3N=C(S(C)(=O)=O)SC3=NC2=O)c(C)n1Cc1ccccc1	-37%	45µM*	?	45µM*	-19%
COc1ccc(Cl)cc1NS(=O)(=O)c1c(C)nc2scc(C)n2c1=O	-10%	.	-15%	17%[59 µM]	39%
O=C(Cc1n[nH]c(=O)c2ccccc12)OCC(=O)c1ccccc1	1%	.	-14%	-9%[12.7 µM]	18%
CC(C)Cc1nnc(NC(=O)CCC(=O)NC2CCCC2)s1	0%	11%	-10%	21%	10%
CCOc1cc(N2CCOCC2)c(OCC)cc1NC(=O)CSc1ncn[nH]1	-36%	-64%	-7%	45µM*	15%
COC(=O)c1ccc(C(NC(=O)OCc2ccccc2)/C(C)=C/[C@@H](C)C(=O)NCc2nc3ccccc3s2)cc1 (some centres undefined)	.	15%	.	.	.
Cc1cc(C)c2nc(C(F)(F)F)c(C#N)c(N)c2c1	10%	5%	-5%	16%	26%
CCOc1cccc(C(=O)N(Cc2ccc(F)cc2)Cc2ccco2)c1	19%	.	-4%	6%[59 µM]	35%
Cc1cc2c(s1)c1cnn(Cc3ccccc3)c(=O)c1n2C	.	.	3%	.	.
N#C/C(=C\C=C\c1ccccc1[N+](=O)[O-])C(=O)NCc1ccccc1	?	-9%	?	40µM*	?
COc1ccccc1NC(=O)c1sc2nc(C)c(C(=O)Nc3ccc(C)cc3C)c(-c3ccco3)c2c1N	0%	.	-9%	-5%[59 µM]	39%
O=C(CN1C(=O)N/C(=C\c2cccn2-c2cccc(C(=O)O)c2)C1=O)Nc1ccccc1F	.	.	-18%	.	.
SMILES	BAZ2B inh	Sfp inh	JMJD2A Tudor inh	G9a block	HP1b chromo inh
Cc1nccn1CC(=O)N/N=C/c1c[nH]c2ccccc12	-21%	4%	-14%	5%	26%
N#C/C(=C/c1ccc(Br)o1)C(N)=S	?	35µM*	.	32µM*	.
CCCCn1c(CCn2nc(C)c(Br)c2C)n[nH]c1=S	-3%	3%	28µM*	?	6%
CCN(CC)CCn1c(-c2ccccc2)csc1=Nc1ccccc1	50µM*	.	18µM*	2.2µM*	?
O=C(O)c1ccc(N2C(=O)c3cccc4c(C(=O)O)ccc(c34)C2=O)cc1	50µM*	-8%	45µM*	13µM*	79µM*
Cc1onc(-c2ccccc2)c1C(=O)NC(=S)NNC(=O)c1ccncc1	2%	-1%	-13%	4%[59 µM]	5%
COc1ccc(CNC(=O)CNC(C)c2ccc(F)cc2)cc1 (centres undefined)	56µM*	-17%	20µM*	14%	45µM*
COc1cc(OC)cc(-c2c(-c3ccc(F)cc3)c3cc(-c4ccc(SC)cc4)ccc3n2C)c1	.	.	-30%	.	23%
CCOC(=O)c1c(-c2ccc(OC)cc2)csc1NC(=O)CNCc1ccco1	-44%	-17%	?	-49%	-1%
COc1ccc(Nc2nc(NCc3ccco3)nc(N/N=C/c3ccccc3)n2)cc1	79µM*	-3%	?	?	4%
CC(C)COC(=O)Nc1nnc(Cc2ccccc2)s1	-6%	11%	18µM*	-12%	-4%
COc1ccccc1N1CCN(C(=O)c2ccccc2SCC(=O)N2CCCC2)CC1	13%	.	-19%	79µM*	35%
O=C(COc1ccc(Cl)cc1)NCCc1csc(-c2cccc(F)c2)n1	-1%	.	-18%	2%[59 µM]	11%[57 µM]
COc1ccc2[nH]c3c(N4CCc5ccccc5C4)ncnc3c2c1	?	-13%	?	45µM*	-18%
CCN(CC)C(=O)c1cc(-c2ccc3c(c2)OCO3)on1	1%	-6%	-8%	13%	31%
COCCn1c(N)c(C(=S)NC(=O)c2cccs2)c(=O)[nH]c1=O	-14%	25µM*	-19%	?	-7%
Cc1ccc2ccc(C(Nc3ccccn3)c3ccccc3)c(O)c2n1 (centres undefined)	?	11%	?	14µM*	4%
C/C(=N\Nc1ccccc1Cl)c1ccc(-n2ccnc2)cc1	50µM*	-18%	56µM*	10µM*	?
COc1ccc2c(=O)c(Oc3ccc(C(=O)O)cc3)c(C(F)(F)F)oc2c1	-1%	-13%	-2%	?	37%
CC(CCc1ccccc1)NC(=O)CN1CCSc2ccccc21 (centres undefined)	?	?	56µM*	32µM*	79µM*
O=C(COc1cccc(F)c1)N1c2ccccc2Sc2ccccc21	-2%	-9%	56µM*	7%[59 µM]	?
